About 83,000 compounds went through this panel and 20% of them were active in at least one assay; those are over-represented in the sample as a whole.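 Assay: single dose, 48 h. Readout: percent growth (0 = no net growth; negative = cell death). Active: <10.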 Activity calls are given as the source filed them.
Legend:
Test in all cases: NCI-60 one-dose screen, 48 h (100 = growth as untreated, 0 = no growth, -100 = all killed)
[1] = tested on: NCI-H23 lung; conditions: 10 µM unless noted
[2] = tested on: NCI-H226 lung; conditions: 10 µM unless noted
[3] = tested on: DU-145 prostate; conditions: 10 µM unless noted
[4] = tested on: MDA-MB-231 breast; conditions: 10 µM unless noted
[5] = tested on: SF-268 CNS; conditions: 10 µM unless noted
[6] = tested on: M14 melanoma; conditions: 10 µM unless noted
[7] = tested on: HCT-15 colon; conditions: 10 µM
[8] = tested on: SNB-75 CNS; conditions: 10 µM unless noted
[9] = tested on: U251 CNS; conditions: 10 µM unless noted
[10] = tested on: PC-3 prostate; conditions: 10 µM unless noted
[11] = tested on: UACC-62 melanoma; conditions: 10 µM unless noted
[12] = tested on: OVCAR-8 ovarian; conditions: 10 µM unless noted
[13] = tested on: OVCAR-5 ovarian; conditions: 10 µM unless noted
[14] = tested on: SK-OV-3 ovarian; conditions: 10 µM unless noted
[15] = tested on: OVCAR-3 ovarian; conditions: 10 µM unless noted
[16] = tested on: NCI/ADR-RES ovarian; conditions: 10 µM unless noted
[17] = tested on: MDA-MB-435 melanoma; conditions: 10 µM unless noted
[18] = tested on: MCF7 breast; conditions: 10 µM unless noted
[19] = tested on: HCT-116 colon; conditions: 10 µM unless noted
[20] = tested on: KM12 colon; conditions: 10 µM unless noted

Measured: growth

C[CH2][Sn]([CH2]C)([CH2]C)[NH]S(=O)(=O)c1ccc(C)cc1
inactive: [1] 96.4% | [2] 116% | [3] 113% | [4] 107% | [5] 108% | [6] 108% | [7] 96.5% | [8] 94.6% | [9] 99.5% | [10] 111% | [11] 100% | [12] 104% | [13] 114% | [14] 110% | [15] 113% | [16] 104% | [17] 102% | [18] 103% | [19] 106% | [20] 105%

O=[N+]([O-])c1ccc2cnn(CSP(=S)(c3ccccc3)c3ccccc3)c2c1
inactive: [1] 67.4% | [2] 77.4% | [3] 105% | [4] 51.8% | [5] 79.9% | [6] 58.1% | [7] 48.1% | [8] 70.6% | [9] 74.1% | [10] 58.6% | [11] 43% | [12] 82.4% | [13] 96.7% | [14] 90.1% | [15] 71.6% | [16] 49.8% | [18] 26.8% | [19] 42.4% | [20] 63.7%
active: [17] -20.9%

C=CCC1(CC)C(=O)NC(=S)NC1=O
inactive: [1] 100% | [2] 104% | [3] 103% | [4] 109% | [5] 101% | [6] 115% | [7] 99.9% | [8] 104% | [9] 101% | [10] 96.8% | [11] 101% | [12] 100% | [13] 101% | [14] 97.1% | [15] 105% | [16] 104% | [17] 103% | [18] 103% | [19] 108% | [20] 101%

From PubChem BioAssay (NCI)
